Measurements as given in ChEMBL document CHEMBL1961873, “Compounds: GSK PKIS; Assays: Nanosyn kinase panel” (2012).

Assays:
[1] = molecular target: T1, Inhibitor of nuclear factor kappa-B kinase subunit epsilon (Homo sapiens) (UniProt Q14164); settings: at 1 µM;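 further: reported values are averaged percent inhibition figures against human IKKε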
T1 sequence (whole entry): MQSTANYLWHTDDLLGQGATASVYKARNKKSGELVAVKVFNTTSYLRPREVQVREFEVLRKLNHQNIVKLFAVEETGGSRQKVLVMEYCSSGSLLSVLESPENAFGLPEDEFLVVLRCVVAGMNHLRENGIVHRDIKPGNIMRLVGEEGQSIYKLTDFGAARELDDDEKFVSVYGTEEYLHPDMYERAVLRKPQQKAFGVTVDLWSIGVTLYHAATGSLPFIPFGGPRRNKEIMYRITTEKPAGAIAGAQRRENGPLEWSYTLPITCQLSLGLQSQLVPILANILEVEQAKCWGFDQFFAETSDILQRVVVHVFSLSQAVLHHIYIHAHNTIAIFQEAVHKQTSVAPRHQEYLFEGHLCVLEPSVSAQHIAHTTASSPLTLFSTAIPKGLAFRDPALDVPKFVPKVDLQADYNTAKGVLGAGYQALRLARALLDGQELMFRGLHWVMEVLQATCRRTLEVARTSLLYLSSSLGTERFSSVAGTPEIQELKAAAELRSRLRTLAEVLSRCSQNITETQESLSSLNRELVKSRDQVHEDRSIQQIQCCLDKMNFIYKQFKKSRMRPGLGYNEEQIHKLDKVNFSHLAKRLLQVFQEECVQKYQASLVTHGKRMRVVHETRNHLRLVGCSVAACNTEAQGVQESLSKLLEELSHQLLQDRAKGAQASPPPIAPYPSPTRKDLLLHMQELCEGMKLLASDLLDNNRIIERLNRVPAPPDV

[2] = molecular target: T2, Serine/threonine-protein kinase Nek1 (Homo sapiens) (UniProt Q96PY6); settings: at 0.1 µM
T2 sequence (whole entry): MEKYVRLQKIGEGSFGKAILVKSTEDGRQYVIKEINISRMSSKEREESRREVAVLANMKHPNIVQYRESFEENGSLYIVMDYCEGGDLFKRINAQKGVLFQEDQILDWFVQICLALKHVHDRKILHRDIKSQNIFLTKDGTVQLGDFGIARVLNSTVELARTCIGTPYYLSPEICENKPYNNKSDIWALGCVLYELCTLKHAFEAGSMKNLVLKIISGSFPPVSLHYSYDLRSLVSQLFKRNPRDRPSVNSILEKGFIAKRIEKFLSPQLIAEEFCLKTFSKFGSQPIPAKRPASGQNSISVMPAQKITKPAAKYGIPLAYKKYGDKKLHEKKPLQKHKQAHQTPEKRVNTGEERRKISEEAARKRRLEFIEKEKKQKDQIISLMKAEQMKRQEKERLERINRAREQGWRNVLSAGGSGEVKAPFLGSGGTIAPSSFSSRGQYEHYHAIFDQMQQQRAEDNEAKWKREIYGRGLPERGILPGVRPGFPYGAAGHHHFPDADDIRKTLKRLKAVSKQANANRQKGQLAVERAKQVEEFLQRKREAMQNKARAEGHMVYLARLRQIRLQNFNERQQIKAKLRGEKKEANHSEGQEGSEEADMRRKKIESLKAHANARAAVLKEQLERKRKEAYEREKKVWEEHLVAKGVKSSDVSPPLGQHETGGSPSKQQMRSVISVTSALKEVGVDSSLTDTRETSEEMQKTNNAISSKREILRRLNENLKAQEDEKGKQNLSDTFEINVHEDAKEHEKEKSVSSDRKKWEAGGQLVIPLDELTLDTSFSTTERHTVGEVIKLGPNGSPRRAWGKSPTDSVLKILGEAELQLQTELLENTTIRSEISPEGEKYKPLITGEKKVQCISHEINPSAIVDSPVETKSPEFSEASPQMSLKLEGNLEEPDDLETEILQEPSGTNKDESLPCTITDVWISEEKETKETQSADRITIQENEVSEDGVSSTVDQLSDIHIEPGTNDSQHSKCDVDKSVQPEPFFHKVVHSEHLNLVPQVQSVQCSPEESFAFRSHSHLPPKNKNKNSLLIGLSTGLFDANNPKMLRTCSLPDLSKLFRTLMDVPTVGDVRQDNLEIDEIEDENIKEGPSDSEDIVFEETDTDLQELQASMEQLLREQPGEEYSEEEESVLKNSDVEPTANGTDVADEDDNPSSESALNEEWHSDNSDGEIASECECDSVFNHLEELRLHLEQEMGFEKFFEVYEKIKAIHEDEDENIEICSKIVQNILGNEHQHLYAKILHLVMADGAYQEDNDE

[3] = molecular target: T2, Serine/threonine-protein kinase Nek1 (Homo sapiens); settings: at 1 µM
[4] = molecular target: T3, Serine/threonine-protein kinase Nek2 (Homo sapiens) (UniProt P51955); settings: at 0.1 µM
T3 sequence (whole entry): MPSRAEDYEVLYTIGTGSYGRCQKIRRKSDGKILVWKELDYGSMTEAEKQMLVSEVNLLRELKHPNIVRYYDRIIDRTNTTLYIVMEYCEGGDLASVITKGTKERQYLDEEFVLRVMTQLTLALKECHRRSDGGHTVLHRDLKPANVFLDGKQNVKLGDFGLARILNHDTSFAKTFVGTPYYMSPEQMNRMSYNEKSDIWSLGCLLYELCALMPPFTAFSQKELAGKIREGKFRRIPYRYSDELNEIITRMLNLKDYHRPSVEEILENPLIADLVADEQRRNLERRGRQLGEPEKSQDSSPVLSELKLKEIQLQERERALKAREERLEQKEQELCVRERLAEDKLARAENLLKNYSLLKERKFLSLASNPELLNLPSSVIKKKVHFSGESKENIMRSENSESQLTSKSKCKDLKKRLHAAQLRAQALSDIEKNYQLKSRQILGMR

[5] = molecular target: T3, Serine/threonine-protein kinase Nek2 (Homo sapiens); settings: at 1 µM
[6] = molecular target: Serine/threonine-protein kinase Nek6 (Homo sapiens) (UniProt Q9HC98); settings: at 0.1 µM
Chain of Serine/threonine-protein kinase Nek6 (Homo sapiens) (Q9HC98 whole entry): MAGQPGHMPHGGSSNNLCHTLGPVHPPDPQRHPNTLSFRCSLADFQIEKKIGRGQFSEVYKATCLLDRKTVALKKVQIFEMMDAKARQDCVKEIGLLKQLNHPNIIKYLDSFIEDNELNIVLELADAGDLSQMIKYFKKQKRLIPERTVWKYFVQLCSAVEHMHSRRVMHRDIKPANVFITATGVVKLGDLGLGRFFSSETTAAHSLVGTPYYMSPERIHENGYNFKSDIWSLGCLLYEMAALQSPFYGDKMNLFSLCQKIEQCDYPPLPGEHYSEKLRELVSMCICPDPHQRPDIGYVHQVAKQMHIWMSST

[7] = molecular target: Serine/threonine-protein kinase Nek6 (Homo sapiens) (UniProt Q9HC98); settings: at 1 µM
[8] = molecular target: Serine/threonine-protein kinase Nek7 (Homo sapiens) (UniProt Q8TDX7); settings: at 0.1 µM
Chain of Serine/threonine-protein kinase Nek7 (Homo sapiens) (Q8TDX7 whole entry, looked up): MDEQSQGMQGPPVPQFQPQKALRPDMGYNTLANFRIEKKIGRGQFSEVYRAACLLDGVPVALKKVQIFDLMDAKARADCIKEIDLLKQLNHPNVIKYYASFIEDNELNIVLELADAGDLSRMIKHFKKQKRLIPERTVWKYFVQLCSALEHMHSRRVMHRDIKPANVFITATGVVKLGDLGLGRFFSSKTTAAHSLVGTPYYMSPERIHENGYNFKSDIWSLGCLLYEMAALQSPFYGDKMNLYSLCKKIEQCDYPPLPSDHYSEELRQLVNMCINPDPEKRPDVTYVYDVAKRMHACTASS

[9] = molecular target: Serine/threonine-protein kinase Nek7 (Homo sapiens) (UniProt Q8TDX7); settings: at 1 µM
[10] = molecular target: T4, Serine/threonine-protein kinase Nek9 (Homo sapiens) (UniProt Q8TD19); settings: at 0.1 µM
T4 sequence (whole entry): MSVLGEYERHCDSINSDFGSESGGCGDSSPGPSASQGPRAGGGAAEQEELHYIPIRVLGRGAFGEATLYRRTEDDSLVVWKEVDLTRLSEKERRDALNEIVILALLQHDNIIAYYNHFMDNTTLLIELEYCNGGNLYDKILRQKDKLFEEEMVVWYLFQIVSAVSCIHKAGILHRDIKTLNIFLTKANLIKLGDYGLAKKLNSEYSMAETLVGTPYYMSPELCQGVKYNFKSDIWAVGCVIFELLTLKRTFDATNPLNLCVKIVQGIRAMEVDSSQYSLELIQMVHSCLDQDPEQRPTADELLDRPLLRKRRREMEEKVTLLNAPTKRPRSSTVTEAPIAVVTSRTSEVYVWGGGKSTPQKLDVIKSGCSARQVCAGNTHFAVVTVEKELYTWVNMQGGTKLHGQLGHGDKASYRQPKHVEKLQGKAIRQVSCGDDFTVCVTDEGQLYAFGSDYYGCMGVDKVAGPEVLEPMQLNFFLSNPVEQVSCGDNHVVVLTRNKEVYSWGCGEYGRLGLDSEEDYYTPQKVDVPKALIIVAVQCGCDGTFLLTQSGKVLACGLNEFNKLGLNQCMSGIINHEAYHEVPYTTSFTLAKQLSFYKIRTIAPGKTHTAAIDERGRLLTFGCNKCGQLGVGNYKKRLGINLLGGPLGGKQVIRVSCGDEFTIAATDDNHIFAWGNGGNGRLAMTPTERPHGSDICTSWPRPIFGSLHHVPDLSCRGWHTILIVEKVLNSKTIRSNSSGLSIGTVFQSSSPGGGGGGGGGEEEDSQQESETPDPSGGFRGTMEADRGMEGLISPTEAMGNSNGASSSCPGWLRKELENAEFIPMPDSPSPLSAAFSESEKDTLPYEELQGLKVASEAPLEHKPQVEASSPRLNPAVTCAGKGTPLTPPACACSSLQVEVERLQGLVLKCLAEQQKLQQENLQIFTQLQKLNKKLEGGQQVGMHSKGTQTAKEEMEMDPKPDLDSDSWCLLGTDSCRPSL

[11] = molecular target: T4, Serine/threonine-protein kinase Nek9 (Homo sapiens); settings: at 1 µM
[12] = molecular target: Serine/threonine-protein kinase PLK1 (Homo sapiens) (UniProt P53350); settings: at 0.1 µM
Chain of Serine/threonine-protein kinase PLK1 (Homo sapiens) (P53350 whole entry): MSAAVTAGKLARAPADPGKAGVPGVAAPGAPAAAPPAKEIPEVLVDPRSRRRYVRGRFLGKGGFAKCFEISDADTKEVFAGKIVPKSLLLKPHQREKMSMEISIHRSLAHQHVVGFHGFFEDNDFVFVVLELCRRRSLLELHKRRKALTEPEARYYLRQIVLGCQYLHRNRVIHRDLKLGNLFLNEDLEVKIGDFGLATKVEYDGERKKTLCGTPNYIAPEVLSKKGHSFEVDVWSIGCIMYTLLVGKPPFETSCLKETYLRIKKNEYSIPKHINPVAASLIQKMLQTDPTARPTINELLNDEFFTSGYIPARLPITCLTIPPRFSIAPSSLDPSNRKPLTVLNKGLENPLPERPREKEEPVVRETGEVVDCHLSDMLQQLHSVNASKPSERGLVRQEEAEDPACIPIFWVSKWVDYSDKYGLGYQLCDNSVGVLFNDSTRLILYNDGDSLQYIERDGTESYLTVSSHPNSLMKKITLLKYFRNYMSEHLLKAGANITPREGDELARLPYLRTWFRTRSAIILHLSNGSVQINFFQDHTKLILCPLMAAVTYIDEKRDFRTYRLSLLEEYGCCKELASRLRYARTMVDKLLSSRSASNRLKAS

[13] = molecular target: Serine/threonine-protein kinase PLK1 (Homo sapiens) (UniProt P53350); settings: at 1 µM
[14] = molecular target: T5, Dual specificity protein kinase TTK (Homo sapiens) (UniProt P33981); settings: at 0.1 µM
T5 sequence (whole entry): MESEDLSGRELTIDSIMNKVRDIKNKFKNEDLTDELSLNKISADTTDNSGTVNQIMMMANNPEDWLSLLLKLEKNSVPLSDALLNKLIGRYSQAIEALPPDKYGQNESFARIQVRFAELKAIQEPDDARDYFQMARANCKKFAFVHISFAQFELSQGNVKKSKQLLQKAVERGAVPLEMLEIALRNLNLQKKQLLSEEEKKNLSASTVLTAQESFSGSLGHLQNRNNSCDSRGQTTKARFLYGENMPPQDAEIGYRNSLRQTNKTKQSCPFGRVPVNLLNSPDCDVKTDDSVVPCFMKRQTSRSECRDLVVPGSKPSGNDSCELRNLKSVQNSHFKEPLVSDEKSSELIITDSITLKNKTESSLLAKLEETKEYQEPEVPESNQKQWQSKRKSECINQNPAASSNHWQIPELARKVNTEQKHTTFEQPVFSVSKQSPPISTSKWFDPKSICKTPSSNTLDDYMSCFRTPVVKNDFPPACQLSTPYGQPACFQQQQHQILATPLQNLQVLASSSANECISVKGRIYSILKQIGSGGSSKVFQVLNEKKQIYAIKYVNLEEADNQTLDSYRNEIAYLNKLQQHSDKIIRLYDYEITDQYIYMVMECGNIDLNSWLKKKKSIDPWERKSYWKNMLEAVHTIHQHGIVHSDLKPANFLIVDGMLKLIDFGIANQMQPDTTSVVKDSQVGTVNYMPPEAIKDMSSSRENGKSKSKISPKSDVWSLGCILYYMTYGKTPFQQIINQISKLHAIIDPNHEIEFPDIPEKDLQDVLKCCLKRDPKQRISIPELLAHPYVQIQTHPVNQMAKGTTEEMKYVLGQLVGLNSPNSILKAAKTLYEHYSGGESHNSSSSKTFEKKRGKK

[15] = test system: T6, Receptor-type tyrosine-protein kinase FLT3 (Homo sapiens), P36888 [D835Y]; settings: at 1 µM
T6 sequence (whole entry): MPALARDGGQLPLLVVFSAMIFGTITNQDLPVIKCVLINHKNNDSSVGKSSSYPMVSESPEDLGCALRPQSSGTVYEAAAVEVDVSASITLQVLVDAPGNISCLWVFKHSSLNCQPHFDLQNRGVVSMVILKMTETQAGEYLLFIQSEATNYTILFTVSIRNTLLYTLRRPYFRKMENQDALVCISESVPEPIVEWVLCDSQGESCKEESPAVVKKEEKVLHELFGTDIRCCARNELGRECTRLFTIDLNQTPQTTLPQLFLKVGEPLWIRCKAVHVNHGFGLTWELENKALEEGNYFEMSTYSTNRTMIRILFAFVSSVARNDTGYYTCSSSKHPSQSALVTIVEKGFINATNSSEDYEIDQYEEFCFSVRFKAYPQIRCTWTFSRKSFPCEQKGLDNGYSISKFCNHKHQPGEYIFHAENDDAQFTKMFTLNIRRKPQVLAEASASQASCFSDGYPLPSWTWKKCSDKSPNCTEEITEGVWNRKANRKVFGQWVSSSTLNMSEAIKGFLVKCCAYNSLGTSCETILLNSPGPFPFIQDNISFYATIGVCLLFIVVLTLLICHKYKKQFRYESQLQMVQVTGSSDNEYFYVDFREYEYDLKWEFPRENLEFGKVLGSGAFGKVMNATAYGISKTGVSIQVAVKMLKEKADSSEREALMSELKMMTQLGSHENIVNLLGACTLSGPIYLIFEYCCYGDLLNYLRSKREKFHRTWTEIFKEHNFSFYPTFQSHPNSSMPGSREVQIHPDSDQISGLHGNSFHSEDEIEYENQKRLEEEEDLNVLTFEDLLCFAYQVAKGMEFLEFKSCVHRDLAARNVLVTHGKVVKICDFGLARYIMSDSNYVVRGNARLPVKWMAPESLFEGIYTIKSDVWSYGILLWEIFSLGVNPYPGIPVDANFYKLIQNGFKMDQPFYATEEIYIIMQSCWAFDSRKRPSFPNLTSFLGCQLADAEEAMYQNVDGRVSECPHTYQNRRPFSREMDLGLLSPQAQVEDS

[16] = molecular target: Vascular endothelial growth factor receptor 3 (Homo sapiens) (UniProt P35916); settings: at 0.1 µM
Chain of Vascular endothelial growth factor receptor 3 (Homo sapiens) (P35916 whole entry): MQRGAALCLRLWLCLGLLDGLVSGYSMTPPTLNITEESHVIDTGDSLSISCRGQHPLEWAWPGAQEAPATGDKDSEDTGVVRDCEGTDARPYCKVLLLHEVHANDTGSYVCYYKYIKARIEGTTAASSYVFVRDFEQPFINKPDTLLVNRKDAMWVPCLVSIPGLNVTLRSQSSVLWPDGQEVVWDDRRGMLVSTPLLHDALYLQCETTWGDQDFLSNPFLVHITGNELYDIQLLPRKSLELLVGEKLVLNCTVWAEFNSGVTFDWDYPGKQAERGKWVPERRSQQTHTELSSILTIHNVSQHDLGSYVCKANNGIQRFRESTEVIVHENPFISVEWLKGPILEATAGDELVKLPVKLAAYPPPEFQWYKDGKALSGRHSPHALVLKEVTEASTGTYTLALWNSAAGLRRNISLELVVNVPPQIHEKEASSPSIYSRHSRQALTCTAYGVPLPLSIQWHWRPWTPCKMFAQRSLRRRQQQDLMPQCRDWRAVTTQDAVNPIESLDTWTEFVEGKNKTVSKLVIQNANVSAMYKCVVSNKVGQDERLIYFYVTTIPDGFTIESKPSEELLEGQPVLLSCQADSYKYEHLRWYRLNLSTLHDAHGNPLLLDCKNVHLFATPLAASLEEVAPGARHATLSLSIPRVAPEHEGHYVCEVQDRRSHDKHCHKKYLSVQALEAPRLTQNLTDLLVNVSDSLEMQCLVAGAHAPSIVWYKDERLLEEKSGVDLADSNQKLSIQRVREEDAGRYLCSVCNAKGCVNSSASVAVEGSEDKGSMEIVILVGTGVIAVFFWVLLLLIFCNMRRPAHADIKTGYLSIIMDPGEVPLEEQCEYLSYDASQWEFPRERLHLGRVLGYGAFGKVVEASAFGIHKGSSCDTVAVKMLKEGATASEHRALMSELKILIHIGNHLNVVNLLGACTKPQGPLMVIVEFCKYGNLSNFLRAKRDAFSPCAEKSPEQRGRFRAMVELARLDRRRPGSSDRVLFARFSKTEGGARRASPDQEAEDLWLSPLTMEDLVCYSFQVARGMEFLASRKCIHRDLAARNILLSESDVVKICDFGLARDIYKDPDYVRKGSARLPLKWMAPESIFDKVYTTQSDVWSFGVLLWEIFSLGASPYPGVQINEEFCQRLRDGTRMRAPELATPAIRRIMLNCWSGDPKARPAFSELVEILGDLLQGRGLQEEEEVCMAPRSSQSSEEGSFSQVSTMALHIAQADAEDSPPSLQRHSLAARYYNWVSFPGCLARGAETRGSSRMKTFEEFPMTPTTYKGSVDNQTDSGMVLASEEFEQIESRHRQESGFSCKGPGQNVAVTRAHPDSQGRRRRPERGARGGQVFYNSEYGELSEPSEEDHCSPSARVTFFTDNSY

[17] = molecular target: Vascular endothelial growth factor receptor 3 (Homo sapiens) (UniProt P35916); settings: at 1 µM
[18] = molecular target: Macrophage colony-stimulating factor 1 receptor (Homo sapiens) (UniProt P07333); settings: at 0.1 µM
Chain of Macrophage colony-stimulating factor 1 receptor (Homo sapiens) (P07333 whole entry): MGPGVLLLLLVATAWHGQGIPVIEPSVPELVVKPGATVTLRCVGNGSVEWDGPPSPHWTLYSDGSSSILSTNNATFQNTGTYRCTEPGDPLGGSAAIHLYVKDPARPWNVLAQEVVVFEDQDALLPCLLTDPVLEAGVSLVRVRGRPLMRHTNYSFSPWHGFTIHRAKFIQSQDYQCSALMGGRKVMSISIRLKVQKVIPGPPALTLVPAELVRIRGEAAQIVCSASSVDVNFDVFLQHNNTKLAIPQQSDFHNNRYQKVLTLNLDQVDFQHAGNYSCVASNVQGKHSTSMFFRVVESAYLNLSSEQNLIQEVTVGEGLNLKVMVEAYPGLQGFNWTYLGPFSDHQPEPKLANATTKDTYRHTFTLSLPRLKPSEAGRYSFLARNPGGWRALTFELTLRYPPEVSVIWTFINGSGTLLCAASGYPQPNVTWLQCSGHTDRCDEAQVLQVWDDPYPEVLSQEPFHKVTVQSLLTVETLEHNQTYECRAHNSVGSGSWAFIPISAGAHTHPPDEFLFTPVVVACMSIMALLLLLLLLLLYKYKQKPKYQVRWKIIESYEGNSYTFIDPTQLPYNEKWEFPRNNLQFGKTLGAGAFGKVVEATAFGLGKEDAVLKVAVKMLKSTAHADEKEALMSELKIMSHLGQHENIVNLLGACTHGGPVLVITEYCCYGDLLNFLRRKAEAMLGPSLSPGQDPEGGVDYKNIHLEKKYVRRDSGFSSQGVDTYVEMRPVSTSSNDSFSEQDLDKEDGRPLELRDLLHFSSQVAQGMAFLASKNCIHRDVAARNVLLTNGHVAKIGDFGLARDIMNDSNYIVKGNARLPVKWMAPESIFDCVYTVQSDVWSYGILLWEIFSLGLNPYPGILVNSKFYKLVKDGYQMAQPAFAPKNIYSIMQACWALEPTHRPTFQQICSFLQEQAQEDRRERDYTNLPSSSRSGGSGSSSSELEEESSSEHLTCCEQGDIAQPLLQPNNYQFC

[19] = molecular target: Macrophage colony-stimulating factor 1 receptor (Homo sapiens) (UniProt P07333); settings: at 1 µM
[20] = molecular target: Tyrosine-protein kinase Fyn (Homo sapiens) (UniProt P06241); settings: at 0.1 µM
Chain of Tyrosine-protein kinase Fyn (Homo sapiens) (P06241 2-537 limits assumed): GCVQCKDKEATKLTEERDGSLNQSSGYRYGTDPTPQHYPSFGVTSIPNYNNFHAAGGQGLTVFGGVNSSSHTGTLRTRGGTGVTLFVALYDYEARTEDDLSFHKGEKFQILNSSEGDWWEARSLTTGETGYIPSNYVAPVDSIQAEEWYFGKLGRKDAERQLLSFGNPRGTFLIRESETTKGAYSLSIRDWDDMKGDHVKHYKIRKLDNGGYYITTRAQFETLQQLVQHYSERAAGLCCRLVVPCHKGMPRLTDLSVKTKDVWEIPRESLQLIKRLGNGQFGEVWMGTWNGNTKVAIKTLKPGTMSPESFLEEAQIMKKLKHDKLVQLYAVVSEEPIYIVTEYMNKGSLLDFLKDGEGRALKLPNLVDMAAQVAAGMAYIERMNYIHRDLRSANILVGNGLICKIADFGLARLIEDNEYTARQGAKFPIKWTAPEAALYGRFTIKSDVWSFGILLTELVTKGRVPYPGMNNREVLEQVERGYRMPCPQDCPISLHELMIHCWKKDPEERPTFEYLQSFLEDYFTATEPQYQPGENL

COc1cc2ncn(-c3cc(OCc4ccccc4S(C)(=O)=O)c(C#N)s3)c2cc1OC
inhibition [1]: 115% | inhibition [2]: 2.58% | inhibition [3]: 3% | inhibition [4]: 6.68% | inhibition [5]: 14.4% | inhibition [6]: 3.33% | inhibition [7]: -0.15% | inhibition [8]: 4.85% | inhibition [9]: 3.13% | inhibition [10]: 3.17% | inhibition [11]: 1.96% | inhibition [12]: 10% | inhibition [13]: 47.5% | inhibition [14]: 5.84% | inhibition [15]: 23.9% | inhibition [16]: 26.8% | inhibition [17]: 73.4% | inhibition [18]: 6.26% | inhibition [19]: 33.2% | inhibition [20]: 30.9%
